# In the supplement of paper PMC13380429:
# What was measured:
# [1] = tested on: Vero E6 infected with SARS-CoV-2; experiment: morphology score (similarity to uninfected cells); higher = more like uninfected cells; details: 24 h
# [2] = tested on: Vero E6 infected with SARS-CoV-2; experiment: SARS-CoV-2 infection rate relative to infected DMSO; higher = more infection, active = 60 or less; details: 24 h
SMILES,morphology score [1],SARS-CoV-2 infection rate [2]
O=C(NCCNCC(O)COc1ccc(O)cc1)N1CCOCC1 (configuration not stated) [xamoterol] (10 µM),0.0295,110% (inactive)
C=C1CC[C@@]2(O)[C@H]3Cc4ccc(O)c5c4[C@@]2(CCN3CC2CC2)[C@H]1O5 [nalmefene] (10 µM),-0.0409,112% (inactive)
O=c1oc2c(O)c(O)cc3c(=O)oc4c(O)c(O)cc1c4c23 [ellagic-acid] (10 µM),0.105,94% (inactive)
CCCCCCN(CCCCCC)C(=O)Cc1c(-c2ccc(F)cc2)[nH]c2ccccc12 (10 µM),-0.0301,106% (inactive)
COC(=O)N[C@H](C(=O)N1CCC[C@H]1c1nc(-c2ccc3c(c2)O[C@@H](c2ccccc2)n2c-3cc3cc(-c4c[nH]c([C@@H]5CCCN5C(=O)[C@@H](NC(=O)OC)C(C)C)n4)ccc32)c[nH]1)C(C)C [elbasvir] (10 µM),-0.17,120% (inactive)
"Cl/C=C\C[N+]12CN3CN(CN(C3)C1)C2 [1-((Z)-3-chloroallyl)-1,3,5,7-tetraazaadamantan-1-ium] (10 µM)",0.0348,99% (inactive)
